# KinaseGlo FLuc = Kinase-Glo luciferase inhibition (counter-screen) | 200,000 tested, 0.28% active | Q27757 | Potency, µM (highest dose often 38.3 µM), most hits filed as inhibitors | Kinase-Glo luciferase, ATP luminescence, 8 min | AID 1379; further: nearly all actives have a fitted effect of over 60% in size
#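 Compound is pinned into ATP-containing buffer (10 uM ATP, imidazole pH 7.2, 7 mM MgCl2). Kinase-Glo luciferase reagent is then added. Light output is recorded following an 8-min room-temperature incubation.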
# ELG1 genotox = inducers of genotoxicity in HEK293T ELG1-luciferase cells; AID 504466; 330,000 tested, 1.3% active; HEK293T ELG1-luciferase reporter, luminescence, 16 h; Potency, µM (titrated, usually from 46 µM), actives largely listed as activators; further: nearly all actives have a fitted effect of over 60% in size
#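 Screening used a luciferase reporter fused to human ELG1 in HEK293T cells. Luminescence was read on a CCD plate imager after 16 hr exposure and 30 min ONE-Glo incubation.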
# Rab9 promoter act = activators of Rab9 promoter. Huh7 Rab9 promoter-luciferase reporter, luminescence, 24 h. Potency, µM (top dose mostly 9.22 µM), most hits filed as activators. 320,000 tested, 2.8% active. AID 485297; further: nearly all actives have a fitted effect of over 60% in size
#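 Luminescence from Amplite-detected luciferase (10 minutes, ambient) reports Rab9 promoter activation. Before that, stable Rab9-luciferase Huh7 cells (1500/well, reduced-serum OP-MEM I plus 10% FBS) were exposed to compound for 24 hours at 37C.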
# NPC1 prom act = activates the NPC1 promoter | 320,000 tested, 2.4% active | AID 485313 | Potency, µM (doses to about 9.22 µM), actives largely listed as activators | Huh7 NPC1 promoter luciferase reporter, 24 h; further: nearly all actives have a fitted effect of over 60% in size
#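 Luminescence read-out of NPC1 promoter-driven luciferase in stably transfected Huh7 cells; compounds delivered in DMSO and left 24 h at 37C, 5% CO2, qHTS titration format.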
# SMN2 splice up = increases expression of the SMN2 splice variant | HEK293 SMN2-luciferase splicing reporter, luminescence, 30-36 h | Potency, µM (series often up to 46.1 µM), usual class: activators | 210,000 tested, 2.8% active | AID 1458; further: nearly all actives have a fitted effect of over 55% in size
#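 HEK293 cells carry an SMN2 […]–luciferase reporter in which exon 7 inclusion puts luciferase in frame. Cells were plated 10-12 h before compound addition, then incubated 30-36 h at 37C. ONE-Glo luminescence was read; sodium butyrate at 4.5 mM final served as control.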
# FLuc counter = counter-screen for miR-21 project: firefly luciferase inhibitors or activators; P08659; purified FLuc, Km substrates, luminescence inhibition; Potency, µM (series often up to 57.5 µM), hits mostly inhibitors; 360,000 tested, 6.9% active; AID 588342; further: nearly all actives have a fitted effect of over 55% in size
# Target sequence (P08659 whole entry, looked up): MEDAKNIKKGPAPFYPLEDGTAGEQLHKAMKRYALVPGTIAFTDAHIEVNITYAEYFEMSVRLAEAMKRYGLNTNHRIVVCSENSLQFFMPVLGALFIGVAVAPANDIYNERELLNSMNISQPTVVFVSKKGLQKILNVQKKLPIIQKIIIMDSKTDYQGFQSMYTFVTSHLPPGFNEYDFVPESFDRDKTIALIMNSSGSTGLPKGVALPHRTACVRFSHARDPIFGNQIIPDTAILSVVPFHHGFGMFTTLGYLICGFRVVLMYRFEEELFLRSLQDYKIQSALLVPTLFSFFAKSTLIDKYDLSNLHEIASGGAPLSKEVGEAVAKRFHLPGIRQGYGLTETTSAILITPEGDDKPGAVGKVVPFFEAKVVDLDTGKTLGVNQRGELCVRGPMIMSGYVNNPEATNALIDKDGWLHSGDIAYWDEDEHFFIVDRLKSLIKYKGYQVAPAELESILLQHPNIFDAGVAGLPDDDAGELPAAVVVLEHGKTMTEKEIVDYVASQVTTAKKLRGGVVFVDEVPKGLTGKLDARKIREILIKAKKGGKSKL
#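 Biochemical qHTS of compounds, final roughly 60 µM downward over six points, against 10 nM purified firefly luciferase using Km concentrations of substrates (10 uM D-luciferin, 10 uM ATP) in Tris acetate pH 7.5 buffer; luminescence output.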
# A number is an active result; – = inactive; ? = inconclusive; · = no result given; [ ] = another dose, or the depositor's remark. In the library only some 7.5% were active in any assay of this set; here they are far more common. The call rests on the fitted dose curve; in most records, active means well fitted curve in the direction sought with a large enough effect; inconclusive means small, poorly fitted or top-dose-only effect, or another doubt; inactive means no such curve, though single readings can be large; an effect the other way counts as inactive or inconclusive.
SMILES,KinaseGlo FLuc,ELG1 genotox,Rab9 promoter act,NPC1 prom act,SMN2 splice up,FLuc counter
COc1cc(NC(=O)c2ccc(F)cc2)ccc1NC(=O)c1cc2ccccc2o1,·,–,–,–,·,–
CCC1=[N+](C)CCn2c(C)ccc21,–,–,–,–,–,–
Cc1cccc(OCc2nn[nH]n2)c1C,·,–,–,–,·,?
O=C(NCCc1ccccc1F)c1ccc2c(c1)OCCO2,·,?,0.0006µM,0.0251µM,·,0.0478µM
Cc1ccc(CCNC(=O)c2ccc(NC3=NC4CS(=O)(=O)CC4S3)cc2)cc1 (stereo unspecified),·,–,–,–,·,–
Cc1c(C(=O)O)sc2nc(/C=C/c3cccc(O)c3)[nH]c(=O)c12,·,–,–[1.84 µM],–,·,16.9µM
O=C(/C=C/c1ccccc1)NCc1cccnc1,–,–,–,–,·,–
CCNC(=S)N/N=C/c1cccc(/C=N/NC(=S)NCC)c1,–,–,–,–,–,–
COc1cccc(NC(=O)n2ncc3c(C)cccc32)c1,·,1.6µM,0.32µM,0.089µM,·,0.17µM
Cc1ccc(S(=O)(=O)CCC(=O)OC2CC(C)OC2=O)cc1 (stereo unspecified),·,–,·,·,·,·
O=C(Nc1cccc(-c2ccc(N3CCOCC3)nn2)c1)c1ccc(F)cc1F,·,?,2.8µM,2.8µM,·,1.1µM
Cc1onc(-c2ccccc2)c1C(=O)N1CCN(Cc2ccccc2)CC1,·,–,–,–,·,–
COc1cc(OC)cc(C(=O)N2CCN(C(=O)COc3ccc(C)cc3)CC2)c1,·,·,·,·,–,24µM
Cc1cccn2c(=O)cc(COc3ccc(NC(=O)C(C)C)cc3)nc12,·,·,·,·,·,–
Cc1ccccc1CSc1ccc(-c2cccs2)nn1,·,·,·,·,·,7.57µM
O=C(c1cc2ccccc2c(=O)o1)N1CCCCCC1,–,–,–,–,–,24µM
O=C(CCc1nc2ccccc2[nH]c1=O)OCc1ccc(S(=O)(=O)N2CCOCC2)cc1,–,–,–,–,–,–
Fc1ccc2nc3[nH]c4ccccc4c3nc2c1,–,?,3.2µM,3.2µM,16µM,1.9µM
Cc1ccccc1-c1nc(-c2ccccn2)no1,6.3µM,?,0.45µM,?,1.1µM,0.48µM
CC1CN(C(=O)CCC(=O)NCCCc2ccccc2)c2ccccc2O1 (stereo unspecified),·,–,–,–,·,–
Cc1ccc2nc(NS(=O)(=O)c3ccc(Cl)cc3)c(Nc3ccc(C(=O)O)cc3)nc2c1,·,·,·,·,–,10.7µM
COc1ccc(OCc2cc(C(=O)N3CCC(OC)CC3)no2)c2ccccc12,·,?,2.5µM,?,·,11µM
CCC(=O)Nc1nc2ccc3nc(C)sc3c2s1,–,8.2µM,4µM,?,11µM,?
O=C(Cn1nnc(-c2ccccc2Cl)n1)N1CCCCC1,·,?,4µM,?,·,17µM
O=C(Nc1ccc2c(c1)C(=O)NC2=O)c1ccc(Cl)s1,·,–,–,–,·,–
SMILES,KinaseGlo FLuc,ELG1 genotox,Rab9 promoter act,NPC1 prom act,SMN2 splice up,FLuc counter
COc1ccc(NC(=O)N(CCC(C)C)C(C)c2cccs2)c(OC)c1 (stereo unspecified),·,·,·,·,·,–
COCCn1c(C)cc(C(=O)COC(=O)c2ccc(Cl)c(S(N)(=O)=O)c2)c1C,·,0.58µM,0.5µM,0.5µM,·,0.76µM
Cc1[nH]c2ccccc2c1C(=O)C(=O)NC1CC(=O)N(c2cccc(F)c2)C1 (stereo unspecified),·,·,·,·,·,–
Cn1cc(-c2cc3n(n2)CCC(=O)N3CCCC(=O)NCc2ccccc2)c2ccccc21,·,·,·,·,·,–
C=C1CCC[C@]2(C)C[C@H]3OC(=O)[C@H](CNCCc4ccccc4OC)C3CC12 (stereo partly specified),–,·,·,·,–,·
Cc1ccc(C(=O)Nc2ccccc2C(=O)NC(CC(=O)O)C(=O)O)cc1 (stereo unspecified),–,–,–,–,–,15.1µM
COc1ccc(C(=O)Nc2cc(C(C)C)c(O)c(S(=O)(=O)c3ccc(OC)cc3)c2C)cc1,·,·,·,·,15.8µM,?
Cc1nc2cc(-c3ccccc3)sc2c(=O)n1N,2.2µM,–,?,?,1.4µM,0.67µM
O=C(C1CCC1)N1CCCc2cc(S(=O)(=O)N3CCN(c4cccc(Cl)c4)CC3)ccc21,·,·,·,·,·,–
COc1ccc(C(=O)Nc2ccc(-c3nc4ncccc4o3)cc2C)cc1Br,·,·,·,·,?,–
C/C(=N\Nc1cccc2cccnc12)c1ccc[nH]1,–,–,1.4µM,?,11µM,1.1µM
Cn1cccc1C(=O)N1CCC2(CCCN(c3ccncc3)C2)CC1,–,·,·,·,–,·
O=c1c2ccccc2nnn1CSc1nnc(-c2ccc3c(c2)OCO3)o1,–,?,?,?,?,6.7µM
CC(=O)N1CCc2cc(CNC(=O)Nc3cc(Cl)ccc3C)ccc21,·,·,·,·,·,–
COc1ccc(C2=NCC(CSc3nnc(-c4ccc5c(c4)OCO5)o3)S2)cc1 (stereo unspecified),–,–,?,–,–,9.5µM
O=C(N/C(=N\O)c1ccccc1)Nc1ccc(Cl)cc1,–,?,–,–,·,16.9µM
C=CCN(c1ccc(C(=O)NCCN2CCOCC2)cc1)S(C)(=O)=O,·,–,–,–,·,–
C/C(=N\NC(=O)c1ccncc1)c1cccc(NC(=O)c2ccc(C(C)(C)C)cc2)c1,·,–,2µM,1.4µM,·,0.12µM
O=C(Nc1ccc2oc(-c3ccncc3)nc2c1)c1ccc2c(c1)OCO2,·,–,–,–,·,?
O=C(Nc1ccc2oc(-c3ccccc3)nc2c1)c1ccc2c(c1)OCCO2,–,–,–,–,–,5.36µM
COc1ccc2cc3cc(C(=O)N4CCCCCC4)oc3nc2c1,·,2.6µM,0.5µM,0.89µM,·,1.9µM
Cc1cccc(Nc2nc(-c3ccccn3)cs2)n1,–,0.82µM,0.631µM,1.26µM,3.16µM,1.69µM
Cc1ccc(O)c(NC(=S)NC(=O)c2ccccc2Cl)c1,–,–,–,–,?,16.9µM
CCn1cc(C(=O)OCC(=O)c2ccccc2)c(=O)c2ccc(C)nc21,–,–,–,–,–,–
Cc1cc(/C=C2\SC(=S)N(C)C2=O)c(C)n1-c1ccc(O)cc1,·,?,–,–,·,0.54µM
SMILES,KinaseGlo FLuc,ELG1 genotox,Rab9 promoter act,NPC1 prom act,SMN2 splice up,FLuc counter
CC(C)CC1NC(=O)c2ccccc2-n2c1nc1ccc(Cl)cc1c2=O (stereo unspecified),·,–,·,·,·,·
COCCn1c(C)cc(C(=O)CSc2nnc3ccccn23)c1C,?,0.581µM,?,?,?,1.35µM
CCCC1CC(C)(c2csc(Nc3ccc(OCC)cc3)n2)OC1=O (stereo unspecified),–,–,–,–,–,19µM
Cc1ccc(OCCCC(=O)Nc2nc3ccccc3[nH]2)cc1,–,–,–,–,–,–
COc1ccccc1-c1nc(-c2ccc(C)nc2OC)no1,–,8.2µM,2µM,3.98µM,12.6µM,4.26µM
Cc1cccc(O)c1,–,·,·,·,·,·
